Out of some 190,000 compounds screened, about 360 (0.19%) were called active. Inconclusive results (about 2%) are left out. The sample holds actives, similar compounds and a random draw of the others, so the mix is not that of the screen.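 The calls were made as follows: active = GTP binding activity at least 20 points away from 100%, either lowered or raised; inconclusive = signal likely due to the compound's own green fluorescence; inactive = the rest.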
Molecular target: Ras-related protein Rab-2A (Canis lupus familiaris) (UniProt P61105)
Test: modulators of GTP binding to Rab2A wildtype, primary screen, biochemical, dog, bead-based flow cytometry, multiplex (AID 760);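 also: 0% = beads with excess unlabeled GTP and 100% = no-compound control corrected for plate trend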
Details: GST-Rab2 wt beads, Bodipy-GTP binding, at 10 µM

GTP binding activity, inactive:
CCc1nnc(NC(=O)CSc2nnnn2-c2cccc(C(C)=O)c2)s1 97%
CC1CC(C)CN(C(=O)CSc2ccsc2[N+](=O)[O-])C1 (stereo not given) 102%
O=S(=O)(NCc1ccccc1)c1ccc(S(=O)(=O)N2CCCC2)cc1 100%
COc1ccc(NC(=O)c2c(SC)nsc2SC)cc1 100%
Cc1ccc(NC(=O)Nc2cccc(C(F)(F)F)c2)nc1 103%
O=C(CCc1ccccc1)NCCc1cccs1 100%
CCOc1ccc(C(C)=O)cc1CSc1nnc(-c2ccncc2)n1CCOC 99%
Cn1c(N)cc(-c2ccc(F)cc2)c(C#N)c1=O 97%
Cc1cc(OCC(=O)NC2CCN(C)CC2)ccc1[N+](=O)[O-] 98%
Cc1ccc(NC(=S)N(Cc2ccco2)C(C)c2cccs2)cc1 (stereo not given) 101%
CC(Sc1nnnn1C1CCCCC1)C(=O)O (stereo not given) 101%
COc1ccc(-n2c(C)nn(CC3CC3)c2=O)cc1 100%
COC(=O)c1cc(NC(=O)c2cccnc2)ccc1N1CCOCC1 96%
CN(CCC1CCOCC1)Cc1cn[nH]c1-c1ccc(-c2ccccc2)cc1 96%
CCOC(=O)c1ccc(NC(=O)C2CC(=O)Nc3nc4ccccc4n32)cc1 (stereo not given) 94%
CCOC(=O)C1(Cc2ccc(Cl)cc2)CCN(C(=O)C2=NNC(=O)CC2)CC1 101%
Cc1ccnc(NS(=O)(=O)c2ccc(NC(=O)c3ccc(S(=O)(=O)N(C)C)cc3)cc2)n1 98%
NC(=O)Cn1nc([N+](=O)[O-])nc1Oc1ccc(Br)cc1 97%
O=C1CCC(=O)N1c1ccc(NCCc2ccccc2F)c([N+](=O)[O-])c1 101%
O=C(O)CCc1nc2cc(Cl)ccc2n(Cc2ccccc2)c1=O 98%
O=C(Nc1ccc(F)c([N+](=O)[O-])c1)C1CC(=O)N(Cc2ccccc2)C1 (stereo not given) 92%
Nc1c(C(=O)O)cnn1-c1ccccc1 96%
O=C1c2cccc3c([N+](=O)[O-])ccc(c23)C(=O)N1CC1CCCO1 (stereo not given) 95%
COc1cccc(CNC(=O)Cc2csc(Nc3nc(=S)[nH]c4ccccc34)n2)c1 93%
CCOC(=O)c1sc(NC(=O)c2cc(S(=O)(=O)N3CCOCC3)ccc2C)nc1C 98%
CCN1CCN(C(=O)CCN2C(=O)c3ccccc3C2=O)CC1 98%
CCC(O)C1CCN(Cc2cn(-c3ccc(OC)cc3)nc2-c2cccc(F)c2)CC1 (stereo not given) 102%
CCOc1ccccc1Nc1ccc(C(=O)O)cc1[N+](=O)[O-] 99%
CC1COc2ccccc2N1C(=O)c1cccnc1Cl (stereo not given) 99%
COc1ccc(Cl)cc1N(CC(=O)N/N=C/c1ccc(OCC(N)=O)cc1)S(C)(=O)=O 99%
O=c1[nH]n2c(-c3ccccc3)nc(O)c2c2ccccc12 95%
Cc1cc(C)n(CC(=O)Nc2ccc([N+](=O)[O-])cc2)n1 96%
CCN(CC(=O)NCc1cccs1)S(=O)(=O)c1ccc(NC(C)=O)cc1 96%
COc1ccc(CN2CCC(c3nc4ccc(Cl)cc4[nH]3)CC2)cc1 96%
O=C(COC(=O)C12CC3CC(CC(O)(C3)C1)C2)NC12CC3CC(CC(C3)C1)C2 100%
CCOC(=O)c1sc(NC(=O)CSc2nc(O)c(Cc3ccccc3)c(=O)[nH]2)nc1C 93%
N/C(=N\OC(=O)COc1ccc([N+](=O)[O-])cc1)c1ccc(Br)cc1 98%
Cc1ccc2cc(CN(c3ccc(C)c(C)c3)S(C)(=O)=O)c(=O)[nH]c2c1 98%
Cc1cccc(NC(=O)CSc2nc3[nH]ncc3c(=O)[nH]2)c1 94%
S=c1[nH]nc(Nc2ccccc2)s1 92%
O=c1c(-c2ccccc2)cnc2n1CCS2 96%
CCN(CC)N=Nc1cccc(NC(C)=O)c1 95%
CCCSc1nc2[nH]ncc2c(=O)[nH]1 99%
O=C(Cn1nnc2ccccc2c1=O)NCc1ccc(Cl)cc1 100%
O=C(NCc1ccccc1Cl)C1CCN(S(=O)(=O)N2CCOCC2)CC1 104%
C=CCN1C(=O)C(O)(CC(=O)c2ccccn2)c2ccccc21 (stereo not given) 107%

GTP binding activity, active:
O=c1/c(=C/c2ccc(CNS(=O)(=O)c3ccccc3)o2)sc2n1CCN=2 74%
Cc1ccc(SC(CC(=O)c2ccc(C(C)(C)C)cc2)C(=O)O)cc1 (stereo not given) 78%
COc1ccc(S(=O)(=O)N2CCOCC2)cc1C(=O)Nc1nc2ccccc2s1 72%
COc1ccc(/C=N/Nc2ncnc3sc4c(c23)CCCC4)cc1O 71%

From PubChem BioAssay AID760 (NMMLSC, 2007)
